High-throughput results from PubChem BioAssay.
DT40 TDP1 CPT: DT40-hTDP1 cell growth loss with CPT. chicken DT40 Tdp1-/-;hTDP1 cells + 20 nM CPT, ATP luminescence, 48 h. Potency, µM (doses to about 46.2 µM), inactives show top-dose activity change, negative = growth inhibition, usual class: inhibitors. 12% of 420,000 active. AID 686979; further: potency means the concentration at half of the fitted maximal effect; nearly all actives have a fitted effect of over 55% in size
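Cell growth measured by CellTiter-Glo luminescence after a minimum 48 h, 37 C compound exposure with 20 nM CPT in Tdp1-knockout DT40 cells stably expressing hTDP1, seeded 400/well; qHTS titration format.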
IL1B secr inh: inhibitors of inflammasome signaling (IL-1 beta secretion); THP-1 LPS/ATP IL-1B secretion, AlphaLISA, 16 h; stronger effect = lower value; activity change, % at 57.5 µM; 4.7% of 360,000 active; in the data active means activity change below about -50%; inconclusive means mostly about -30% to -49%
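THP-1 cells pretreated 1 hr with compounds (up to 57.5 uM final), then stimulated with LPS (250 ng/mL final) plus ATP (1.25 mM final); secreted IL-1B measured by AlphaLISA after 16 hr, decreased signal indicating inhibition.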
HT1080 IDH1KD tx: toxicity to HT-1080 IDH1 knockdown cells (counter line); AID 686971; 2% of 360,000 active; Potency, µM (series often up to 46.1 µM), for the others: at the highest dose activity, negative = toxicity, actives largely listed as cytotoxic; HT-1080 IDH1 knockdown viability, ATP luminescence, 48 h;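 further: potency means the concentration at half of the fitted maximal effect; 0% = DMSO wells and -100% = cell-free medium wells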
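HT-1080-IDH1KD cells (IDH1 knocked down), 750/well in RPMI with 5% FBS, treated with compound 48 h at 37 degrees C. Viability by CellTiter-Glo luminescence, normalised to DMSO and no-cell wells; concentration-response curves classed.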
HT1080-NT tox: kills 2HG-producing HT-1080-NT fibrosarcoma cells. HT-1080-NT fibrosarcoma viability, CellTiter-Glo ATP luminescence, 48 h. Potency, µM (top dose mostly 46.1 µM), for the others: at the highest dose activity, negative = less viability, most hits filed as cytotoxic. 1.6% of 360,000 active;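 further: NT is the 2HG producing partner of a matched IDH1 knockdown line; potency means the concentration at half of the fitted maximal effect; 0% = DMSO-treated cells and -100% = media-only wells without cells; nearly all actives have a fitted effect of over 55% in size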
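750 cells/well, RPMI + 5% FBS; 2 h settle, compound pin-transfer, 48 h at 37 degrees C. CellTiter-Glo 10 min RT, luminescence. Normalized to DMSO and media-only wells.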
uPA generation: inhibitors of cell surface uPA generation. cell surface uPA generation assay, qHTS. Potency, µM (highest dose often 38.3 µM), for inactives: top-dose activity change, negative = inhibition, usual class: inhibitors. 0.31% of 330,000 active. AID 540303; active means well fitted inhibition curve with a large enough effect; inconclusive means small, poorly fitted or top-dose-only effect; inactive means no such curve, though single readings can be large or run the other way; tested in mouse RAW 264.7 cells; further: potency means the concentration at half of the fitted maximal effect; nearly all actives have a fitted effect of over 55% in size
TDP1 cell noCPT: qHTS for Inhibitors of human tyrosyl-DNA phosphodiesterase 1 (TDP1): qHTS in cells in absence of CPT | DT40 Tdp1-/- hTDP1 cells, no CPT, ATP luminescence, 48 h | Potency, µM (highest dose often 46.2 µM), inactives show at the highest dose activity change, negative = growth inhibition, actives largely listed as inhibitors | 15% of 420,000 active | AID 686978, 2013; further: potency means the concentration at half of the fitted maximal effect; nearly all actives have a fitted effect of over 55% in size
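Chicken DT40 Tdp1-/- cells complemented with human TDP1, screened without camptothecin (DMSO vehicle only), 400 cells/well. Compounds pin-transferred, cells incubated at 37 °C for at least 48 hr. Growth read as ATP-dependent luminescence (CellTiter-Glo, 30 min at RT).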
An asterisk follows results filed as active. Only some compounds are listed: those with a hit (about 19% of all), similar ones and a draw of the others. Unless noted, the call rests on the fitted dose curve; in most records, active means well fitted curve in the direction sought with a large enough effect; inconclusive means small, poorly fitted or top-dose-only effect, or another doubt; inactive means no such curve, though single readings can be large; an effect the other way counts as inactive or inconclusive. Unless noted, on the % scale 0 is the no-effect control and ±100 the full control effect.

What do the screens show for `COc1ccc(NC(C)=O)cc1CP(=O)(c1ccccc1)c1ccccc1`?
DT40 TDP1 CPT: -7%; IL1B secr inh: -10; HT1080 IDH1KD tx: -3%; HT1080-NT tox: 3%; uPA generation: -3%; TDP1 cell noCPT: 15%

Results for COc1ccc(-c2ccc(C(=O)Nc3cccc(NS(C)(=O)=O)c3)c3occc23)c(C)c1 ?
DT40 TDP1 CPT: 16µM*; IL1B secr inh: -10; HT1080 IDH1KD tx: inconclusive; HT1080-NT tox: inconclusive; TDP1 cell noCPT: inconclusive

Results for CCN1C(=O)[C@H]2[C@@H](c3ccc(-c4ccc(C(C)=O)cc4)cc3)N3CCCC[C@@]3(C(=O)OC)[C@H]2C1=O ?
DT40 TDP1 CPT: inconclusive; IL1B secr inh: -20; HT1080 IDH1KD tx: 4%; HT1080-NT tox: 2%; uPA generation: 4%; TDP1 cell noCPT: 12µM*

What do the screens show for `C=CCc1c(C)nc(N)[nH]c1=O`?
DT40 TDP1 CPT: 3%; IL1B secr inh: 0; HT1080 IDH1KD tx: -1%; HT1080-NT tox: 9%; uPA generation: -1%; TDP1 cell noCPT: -7%

How did CCCCNC(=O)c1cnc2c(-c3ccc(OCC)c(OCC)c3)c(C)nn2c1-c1ccccc1 do in these assays?
DT40 TDP1 CPT: inconclusive; TDP1 cell noCPT: -30%

Results for Cc1cc(=O)c2c(O)c3c(O)cc(O)c4c5c(O)cc(O)c6c(O)c7c(=O)cc(C)c8c1c2c(c34)c(c65)c78 ?
DT40 TDP1 CPT: 16µM*; TDP1 cell noCPT: 8.2µM*

Results for CCC(Sc1nc2ccccc2c2nc(CCn3c(C)nc4ccccc43)nn12)C(=O)Nc1ccc(F)cc1 (stereo not drawn) ?
DT40 TDP1 CPT: inconclusive; TDP1 cell noCPT: 2.3µM*

What do the screens show for `CCO[C@H]1OC(C(=O)N2CCCCCCC2)=C[C@@H](C2CCCCC2)[C@@H]1CCCO`?
DT40 TDP1 CPT: 26µM*; IL1B secr inh: -23; HT1080 IDH1KD tx: 3%; HT1080-NT tox: -1%; uPA generation: 26%; TDP1 cell noCPT: 13µM*

Results for OCCNCCOc1ccccc1-c1ccccc1 ?
DT40 TDP1 CPT: -16%; IL1B secr inh: inconclusive; HT1080 IDH1KD tx: -8%; HT1080-NT tox: -17%; uPA generation: 1%; TDP1 cell noCPT: -24%

What do the screens show for `Cc1ccc(C2CC(=O)C=C(NCC(C)C)C2)cc1` (stereo not drawn)?
DT40 TDP1 CPT: inconclusive; IL1B secr inh: -22; HT1080 IDH1KD tx: -5%; HT1080-NT tox: -1%; uPA generation: -3%; TDP1 cell noCPT: 21µM*

Results for C=C(C)c1cccc(C(C)(C)NC(=O)NNC(=O)c2ccccc2O)c1 ?
DT40 TDP1 CPT: 3%; IL1B secr inh: -4; HT1080 IDH1KD tx: inconclusive; HT1080-NT tox: -24%; TDP1 cell noCPT: inconclusive

How did O=C(Cc1ccc(NS(=O)(=O)c2ccc(F)cc2)cc1)NCc1cccnc1 do in these assays?
DT40 TDP1 CPT: 1%; IL1B secr inh: -14; HT1080 IDH1KD tx: -4%; HT1080-NT tox: 14%; uPA generation: 3%; TDP1 cell noCPT: -8%

Results for Nn1c(SCC(=O)Nc2ccc(N3CCOCC3)cc2)nnc1-c1cccc(F)c1 ?
DT40 TDP1 CPT: -5%; IL1B secr inh: 8; HT1080 IDH1KD tx: -1%; HT1080-NT tox: -7%; uPA generation: -15%; TDP1 cell noCPT: 3%

Results for COC(=O)c1nnn(CC(=O)NC(=O)Nc2ccccc2)c1C(=O)OC ?
DT40 TDP1 CPT: 12%; IL1B secr inh: -70*; HT1080 IDH1KD tx: 1%; HT1080-NT tox: 6%; uPA generation: -7%; TDP1 cell noCPT: -16%

Results for COc1ccc(CCNCc2ccccc2N2CCCC2)cc1 ?
DT40 TDP1 CPT: 18µM*; IL1B secr inh: inconclusive; HT1080 IDH1KD tx: -29%; HT1080-NT tox: inconclusive; uPA generation: -6%; TDP1 cell noCPT: inconclusive

Results for O=C1N/C(=N\N=C\c2cccnc2)SC1Cc1ccc(SC(F)F)cc1 (stereo not drawn) ?
DT40 TDP1 CPT: 2.9µM*; IL1B secr inh: 107; HT1080 IDH1KD tx: 23µM*; HT1080-NT tox: inconclusive; uPA generation: -5%; TDP1 cell noCPT: 3.7µM*

What do the screens show for `C/C=C/COC(=O)c1[nH]c2c(c1C)C(=O)CC(c1ccc(N(C)C)cc1)C2` (stereo not drawn)?
DT40 TDP1 CPT: 26µM*; IL1B secr inh: -28; HT1080 IDH1KD tx: -27%; HT1080-NT tox: -18%; uPA generation: inconclusive; TDP1 cell noCPT: 16µM*

Results for CSc1nc(C)cc(C)c1S(=O)(=O)c1ccccc1C ?
DT40 TDP1 CPT: inconclusive; IL1B secr inh: -4; HT1080 IDH1KD tx: -15%; HT1080-NT tox: -10%; uPA generation: 1%; TDP1 cell noCPT: inconclusive

What do the screens show for `O=c1[nH]c(CSc2nc3ccccc3o2)nc2c1cnn2-c1ccccc1`?
DT40 TDP1 CPT: inconclusive; IL1B secr inh: 26; HT1080 IDH1KD tx: -33%; HT1080-NT tox: inconclusive; uPA generation: 4%; TDP1 cell noCPT: -20%

How did COc1ccc(C(=O)Cn2c(Br)nc3c2c(=O)n(C)c(=O)n3C)cc1OC do in these assays?
DT40 TDP1 CPT: inconclusive; IL1B secr inh: 29; HT1080 IDH1KD tx: -5%; HT1080-NT tox: -2%; uPA generation: 2%; TDP1 cell noCPT: inconclusive

Results for COc1ccccc1NC(=O)Nc1ccc(F)c(F)c1 ?
DT40 TDP1 CPT: -19%; IL1B secr inh: -15; HT1080 IDH1KD tx: -21%; HT1080-NT tox: -17%; uPA generation: -5%; TDP1 cell noCPT: inconclusive

Results for COCCn1c(=O)c(-c2cccs2)nc2cnc(N3CCOCC3)nc21 ?
DT40 TDP1 CPT: -1%; TDP1 cell noCPT: 29%

Results for N#CC1=C(N)N(c2ccccc2)C(c2ccccc2)C1(C#N)C#N (stereo not drawn) ?
DT40 TDP1 CPT: 16µM*; IL1B secr inh: -9; HT1080 IDH1KD tx: inconclusive; HT1080-NT tox: -18%; uPA generation: -4%; TDP1 cell noCPT: 15µM*

How did COC(=O)c1ccc(C)c(NS(=O)(=O)c2ccc(OC)cc2)c1 do in these assays?
DT40 TDP1 CPT: 0.29µM*; IL1B secr inh: 0; HT1080 IDH1KD tx: inconclusive; HT1080-NT tox: inconclusive; uPA generation: -8%; TDP1 cell noCPT: 0.23µM*

What do the screens show for `CC(C)(C)NC(=S)N/N=C/c1c(Cl)cccc1Cl`?
DT40 TDP1 CPT: -23%; IL1B secr inh: 65; HT1080 IDH1KD tx: 0%; HT1080-NT tox: -3%; uPA generation: -4%; TDP1 cell noCPT: inconclusive

How did CN(CC(=O)Nc1ccccc1C(F)(F)F)C(=O)Cc1ccc(S(=O)(=O)N2CCOCC2)s1 do in these assays?
DT40 TDP1 CPT: -24%; IL1B secr inh: -9; HT1080 IDH1KD tx: -9%; HT1080-NT tox: 2%; uPA generation: 3%; TDP1 cell noCPT: -25%

Results for CCC(NC(=O)c1cncc(Br)c1)c1ccccc1 (stereo not drawn) ?
DT40 TDP1 CPT: -6%; IL1B secr inh: 5; HT1080 IDH1KD tx: -1%; HT1080-NT tox: -13%; uPA generation: -84%; TDP1 cell noCPT: -26%

How did COC(=O)[C@]1(Cc2ccccc2)N[C@H](CN(C)C(=O)Nc2ccc(F)cc2)[C@@H]2C(=O)N(Cc3ccccc3)C(=O)[C@@H]21 do in these assays?
DT40 TDP1 CPT: inconclusive; IL1B secr inh: -20; HT1080 IDH1KD tx: -19%; HT1080-NT tox: -17%; uPA generation: 58%; TDP1 cell noCPT: 15µM*
